# In article PMC13423814:
# Target: HNRNPC (UniProt P07910)
# Conditions: DSSO, in cells
substance,measurement,value
"HNRNPR, O43390",cross-linked residues,K374 - K8
